Compounds without any hit were thinned out: in the full panel of roughly 83,000, 20% have a hit.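 The test compound was applied at a single concentration to cells in 96-well plates for 48 hours, and percent growth was recorded.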 Activity calls are given as the source filed them. How the source made its calls: active means growth percent below 10; inactive means the rest.
Assays:
Assay in all cases: NCI-60 one-dose screen, 48 h (100 = growth as untreated, 0 = no growth, -100 = all killed)
Details in all cases: 10 µM unless noted
[1] = test system: SK-MEL-2 melanoma
[2] = test system: EKVX NSCLC
[3] = test system: SN12C renal
[4] = test system: UO-31 renal
[5] = test system: TK-10 renal
[6] = test system: ACHN renal
[7] = test system: CAKI-1 renal
[8] = test system: A498 renal
[9] = test system: CCRF-CEM leukemia
[10] = test system: MOLT-4 leukemia
[11] = test system: SR leukemia
[12] = test system: RPMI-8226 leukemia
[13] = test system: OVCAR-8 ovarian
[14] = test system: OVCAR-5 ovarian
[15] = test system: OVCAR-4 ovarian
[16] = test system: SK-OV-3 ovarian
[17] = test system: IGROV1 ovarian
[18] = test system: OVCAR-3 ovarian
[19] = test system: HS 578T breast
[20] = test system: NCI/ADR-RES ovarian

Measured: growth

CC(C)(C)n1cc(-c2ccnc(NCCCNS(=O)(=O)c3ccccc3)c2)c(-c2cccc(O)c2)n1
inactive: [1] 60.1% | [2] 57.3% | [3] 52.8% | [4] 55.7% | [5] 89.7% | [6] 45.6% | [7] 52.9% | [8] 40.2% | [9] 35.1% | [10] 32.1% | [11] 20.9% | [12] 10.5% | [13] 52.4% | [14] 67.7% | [15] 55.9% | [16] 88.6% | [17] 51.1% | [18] 54.1% | [19] 51% | [20] 56.9%

CCCCCCCCCCCC(=O)NCCC[N+](C)(C)CC(=O)[O-]
inactive: [1] 96.3% | [2] 103% | [3] 103% | [4] 97.6% | [5] 76.6% | [6] 109% | [7] 95.8% | [8] 91% | [9] 89.5% | [10] 78.6% | [11] 68.8% | [12] 93.2% | [13] 96.9% | [14] 90.2% | [15] 97.7% | [16] 103% | [17] 76.7% | [18] 99.8% | [19] 105% | [20] 102%

FC(F)(F)c1cccc(-c2cn3c(ccc4ccccc43)n2)c1
inactive: [1] 102% | [2] 85.4% | [3] 97% | [4] 68.1% | [5] 122% | [6] 90.3% | [7] 71.4% | [8] 94.9% | [9] 105% | [10] 104% | [11] 95.1% | [12] 94.4% | [13] 94.8% | [14] 102% | [15] 97.7% | [16] 85.7% | [17] 81.5% | [18] 97.2% | [19] 104% | [20] 92.6%

O=C(Nc1ccc(Cl)c(Cl)c1)NS(=O)(=O)c1cnccc1Oc1ccc(F)cc1
active: [7] 5.6% | [9] 2.81% | [12] -40.7% | [18] 8.22%
inactive: [1] 64.3% | [2] 15.1% | [3] 76.3% | [4] 67.4% | [5] 42.3% | [6] 43.5% | [8] 33.7% | [10] 52.3% | [11] 51.2% | [13] 55.4% | [14] 82.7% | [15] 52% | [16] 88.7% | [17] 71.7% | [19] 86% | [20] 53.3%

CC(=O)Oc1csc(N(C(C)=O)c2cc(C(=O)O)cc(C(=O)O)c2)n1
inactive: [1] 106% | [2] 76.2% | [3] 98.8% | [4] 92.7% | [5] 105% | [6] 104% | [7] 101% | [8] 70.5% | [10] 109% | [11] 114% | [12] 43.3% | [13] 104% | [14] 101% | [15] 90.4% | [16] 111% | [17] 101% | [18] 105% | [19] 95.3% | [20] 99.2%
active: [9] 1.74%

CC(C)(C)n1cc(-c2ccnc(NCCNS(=O)(=O)c3ccc(Cl)cc3)c2)c(-c2cccc(O)c2)n1
inactive: [1] 74.3% | [2] 60.2% | [3] 61.6% | [4] 49.6% | [5] 108% | [6] 76.8% | [7] 71.8% | [8] 69.4% | [9] 50.3% | [10] 31.9% | [11] 24.9% | [12] 23.8% | [13] 65.1% | [14] 80.9% | [15] 53.5% | [16] 90.4% | [17] 79.1% | [18] 72.5% | [19] 66% | [20] 68.2%

CC(C)(C)n1cc(-c2ccnc(NCCCNS(=O)(=O)c3cccc(F)c3)c2)c(-c2cccc(O)c2)n1
inactive: [1] 61% | [2] 51.5% | [3] 59.7% | [4] 57.8% | [5] 97.9% | [6] 51.7% | [7] 56.2% | [8] 51.9% | [9] 39.6% | [10] 33.4% | [11] 16.4% | [12] 17.5% | [13] 57.5% | [14] 68.2% | [15] 57.8% | [16] 89.2% | [17] 58.8% | [18] 65.7% | [19] 58.2% | [20] 62%

CC(=O)Oc1csc(N(C(C)=O)c2cccc(C(F)(F)F)c2)n1
inactive: [1] 96.7% | [2] 46.1% | [3] 89.6% | [4] 91% | [5] 108% | [6] 102% | [7] 98.4% | [8] 85.2% | [9] 60.9% | [10] 104% | [11] 107% | [12] 75.8% | [13] 94.1% | [14] 96.2% | [15] 89.4% | [16] 99.6% | [17] 98.4% | [18] 103% | [19] 93% | [20] 104%

CCCCOc1ccc(/C=C2/SC(N3CCCC3)=NC2=O)cc1
inactive: [1] 105% | [2] 94.5% | [3] 87.3% | [4] 82.4% | [5] 103% | [6] 103% | [7] 96.8% | [8] 91.3% | [9] 84.3% | [10] 95.6% | [11] 91.1% | [12] 84.8% | [13] 99.7% | [14] 90.1% | [15] 80.6% | [16] 96.9% | [17] 95.1% | [18] 106% | [19] 116% | [20] 90.8%

NC(=O)c1c(NC(=S)Nc2ccc(OC(F)(F)F)cc2)sc2c1CCC1(C2)OCCO1
inactive: [1] 93.9% | [2] 93.1% | [3] 95.4% | [4] 88% | [5] 106% | [6] 99.9% | [7] 93.6% | [8] 90.4% | [9] 93.8% | [10] 87.3% | [11] 92.1% | [12] 93.2% | [13] 99.7% | [14] 91.9% | [15] 95.3% | [16] 89.9% | [17] 96.3% | [18] 109% | [19] 79.5% | [20] 98.9%

C=CCn1c2ccccc2c2c3c(c4c5ccccc5n(CC=C)c4c21)C(=O)N(O)C3=O
inactive: [1] 70.4% | [2] 66% | [5] 50.8% | [8] 23.7% | [9] 10.2% | [12] 24.4% | [13] 22.9% | [14] 86.4% | [15] 45.8% | [16] 33.9% | [18] 33.2% | [19] 77.2%
active: [3] 9.32% | [4] -47% | [6] -33.6% | [7] -70.6% | [10] -10.4% | [11] 7.52% | [17] -15.6% | [20] 2.91%

CCCCC(CC)OC(=O)C(Br)CC (stereo not given)
inactive: [1] 100% | [2] 105% | [3] 115% | [4] 93.6% | [5] 103% | [6] 109% | [7] 99% | [8] 97.4% | [9] 109% | [10] 95.4% | [11] 94.3% | [12] 113% | [13] 101% | [14] 106% | [15] 90.6% | [16] 114% | [17] 105% | [18] 104% | [19] 101% | [20] 98.7%

C=C1c2nc3ccccc3n2C=C(c2ccc(Cl)cc2)N1Cc1ccccc1
inactive: [1] 69.7% | [2] 70.8% | [3] 95.1% | [4] 48.2% | [5] 119% | [6] 81.4% | [7] 79% | [8] 84.7% | [9] 78.9% | [10] 58.5% | [11] 23.7% | [12] 35.3% | [13] 75.6% | [14] 99.9% | [16] 83.4% | [17] 106% | [18] 92.2% | [19] 87% | [20] 79.4%
active: [15] -8.06%

CC(C)C(C(=O)NCCN1CCOCC1)N1C(=O)/C(=C/c2ccc(Br)cc2)SC1=S (stereo not given)
inactive: [1] 93.9% | [2] 104% | [3] 93.8% | [4] 84.9% | [5] 121% | [6] 101% | [7] 97.9% | [8] 96.8% | [9] 97.8% | [10] 102% | [11] 111% | [12] 98% | [13] 108% | [14] 102% | [15] 105% | [16] 112% | [17] 108% | [18] 104% | [19] 95.1% | [20] 96.7%

Cc1cc(N/N=C/c2nc(-c3ccc(Br)cc3)oc2C)c2cc(Br)ccc2n1
active: [9] -4.62% | [10] 7.29% | [11] 2.16% | [12] -9.38% | [15] -83.5% | [18] -13.4%
inactive: [1] 99% | [2] 90.9% | [3] 26.8% | [4] 58.7% | [5] 82% | [6] 64.9% | [7] 88.3% | [8] 85.7% | [13] 12% | [14] 95.6% | [16] 105% | [17] 78.8% | [19] 85.5% | [20] 35%

— PubChem BioAssay (NCI)
